Screening results as filed in PubChem.
Rows were chosen to be rich in hits. Some 6.9% of all compounds tested hit in one or more screens of this group.
Giardia killer: kills Giardia lamblia. AID 540267. activity change, % at 7.66 µM, hits read low. Giardia lamblia trophozoite viability. 340,000 tested, 0.15% active; in the data active = activity change below about -80%; inconclusive = between about -30% and that limit;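 also: parasites exposed to compound for two days anaerobically before the ATP read; % is scaled to controls: 0 for no effect and ±100 for the full control effect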
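ATP-content bioluminescence gauges trophozoite survival. Cells (100/well) receive compound and incubate anaerobically for 48 hrs at 37 deg C; detection reagent follows for 15-30 min at room temperature.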
KB-3-1 tox: kills parental KB-3-1 adenocarcinoma cells; KB-3-1 viability, CellTiter-Glo ATP luminescence, 72 h; Potency, µM (highest dose often 46.1 µM), usual class: cytotoxic; 400,000 tested, 1.4% active; AID 1347075; also: potency is read from the fitted curve at half-maximal effect; % is scaled to controls: 0 for no effect and ±100 for the full control effect; nearly all actives have a fitted effect of over 60% in size
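Luminescent ATP read-out (CellTiter-Glo) measures survival of drug-naive KB-3-1 cells after 72 h compound exposure at 37 °C. Titration series was screened from lowest to highest concentration, with DMSO vehicle plates as background controls.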
SW480 rerep: induces DNA re-replication in SW480 colon adenocarcinoma cells; SW480 DNA re-replication, Hoechst DNA content imaging, 48 h; Potency, µM (highest dose often 46.1 µM), for inactives: at the top dose re-replication activation, hits mostly activators; 340,000 tested, 1.8% active; also: potency is read from the fitted curve at half-maximal effect; % of control where 0% means no effect; nearly all actives have a fitted effect of over 55% in size
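Quantitative HTS format with DMSO vehicle controls; 48 hr drug incubation at 37 C, then 40 min Hoechst staining and scanning imager measurement at 405 nm excitation.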
MCF10A rerep: inducers of DNA re-replication in MCF 10A breast cells | AID 624296 | Potency, µM (top dose mostly 46.1 µM), for inactives: at the highest dose activity, positive = re-replication, hits mostly activators | 350,000 tested, 2.9% active | MCF 10A DNA re-replication, Hoechst nuclear intensity, 48 h; also: potency is read from the fitted curve at half-maximal effect; % of control where 0% means no effect; nearly all actives have a fitted effect of over 50% in size
S-ASM inh: blocks human secretory acid sphingomyelinase; P17405; placental ASM, HMU-PC fluorogenic substrate, 60 min; Potency, µM (series often up to 57.5 µM), for the others: at the highest dose activity change, negative = inhibition, hits mostly inhibitors; 340,000 tested, 0.006% active; also: potency is read from the fitted curve at half-maximal effect
Target sequence (P17405 47-631 limits assumed): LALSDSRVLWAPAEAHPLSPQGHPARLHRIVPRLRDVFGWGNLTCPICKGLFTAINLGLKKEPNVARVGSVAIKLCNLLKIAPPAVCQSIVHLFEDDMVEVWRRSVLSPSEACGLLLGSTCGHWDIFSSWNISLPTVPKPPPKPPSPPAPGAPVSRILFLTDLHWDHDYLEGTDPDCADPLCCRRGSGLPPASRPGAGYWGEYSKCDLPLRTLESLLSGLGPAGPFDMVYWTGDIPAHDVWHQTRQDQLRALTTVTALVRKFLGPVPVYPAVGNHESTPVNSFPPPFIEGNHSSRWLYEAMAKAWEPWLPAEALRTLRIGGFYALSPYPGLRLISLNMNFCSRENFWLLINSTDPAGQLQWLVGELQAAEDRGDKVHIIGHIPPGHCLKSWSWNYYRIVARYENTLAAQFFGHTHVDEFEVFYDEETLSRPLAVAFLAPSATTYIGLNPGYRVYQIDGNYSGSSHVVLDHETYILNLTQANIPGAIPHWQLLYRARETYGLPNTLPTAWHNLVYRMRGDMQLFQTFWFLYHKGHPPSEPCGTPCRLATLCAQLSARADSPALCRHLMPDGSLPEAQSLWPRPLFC
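HMU-PC0 cleavage (9 uM final) by human placental ASM, 60 min at 37 °C following 10 min compound exposure at RT; stopped at pH 10, fluorescence Ex 386/Em 447 nm.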
KB-V1 MDR tox: kills drug-selected multidrug resistant KB-V1 cells; KB-V1 MDR cells viability, CellTiter-Glo, 72 h; 400,000 tested, 3.4% active; Potency, µM (series often up to 46.1 µM), actives largely listed as cytotoxic; also: potency is read from the fitted curve at half-maximal effect; % is scaled to controls: 0 for no effect and ±100 for the full control effect; nearly all actives have a fitted effect of over 60% in size
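KB-V1 cells (P-gp-expressing MDR subline of KB-3-1) in phenol-red-free DMEM with 10% FBS were exposed to library compounds over a concentration series for 72 h at 37 degrees C. Viability read by CellTiter-Glo luminescence; concentration-effect curves fitted after normalization.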
* hit, by the source's call; i = inactive; ? = inconclusive; / = not tested or not shown; ! = repeats disagree; [ ] = remark or other dose. Unless noted, calls follow the shape of the dose curve; as a rule, active = well fitted curve in the direction sought with a large enough effect; inconclusive = small, poorly fitted or top-dose-only effect, or another doubt; inactive = no such curve, though single readings can be large; an effect the other way counts as inactive or inconclusive.

SMILES | Giardia killer | KB-3-1 tox | SW480 rerep | MCF10A rerep | S-ASM inh | KB-V1 MDR tox
CCOc1ccccc1CNC(=O)c1ccc2nc(Cc3ccc(OC)cc3)oc2c1 | / | i | / | / | / | i
CC(=O)OC[C@H]1O[C@@H](O/N=C/[C@@H](C)[C@H](OCc2ccccc2)C(C)C)[C@H](OC(C)=O)[C@@H](OC(C)=O)[C@@H]1OC(C)=O | / | / | 8% | 1% | / | /
Oc1cc(NCCN2CCOCC2)cc2cccnc12 | 1 | 15µM* | ? | ? | -2% | i
O=C(C[n+]1ccccc1Br)c1ccc(Cl)cc1 | / | i | / | / | / | i
O=C(CN1C(=O)CCC1=O)Nc1nc(-c2ccc(Cl)s2)cs1 | -5 | i | 6% | 21µM*! | / | i
O=C(CNC(=O)c1ccccc1)N/N=C/c1cc(Br)ccc1O | -12 | ? | ? | 13% | 209% | ?
COc1cc2ccccc2cc1C(=O)OCC(=O)Nc1ccc(Br)cc1 | / | i | / | / | / | i
CC(C)=CCOc1ccc([C@@H]2COc3c(ccc4c3C=CC(C)(C)O4)C2)c(O)c1 | -19 | ? | -11% | 21µM* | -7% | ?
CCOc1ccccc1N(CC(=O)NC(C)(C)C)C(=O)c1ccc(CN2CCOCC2)o1 | -5 | i | -3% | ? | 7% | 15µM*
Cc1ccc2c(=O)c(C(=O)c3ccccc3)cn(CC(=O)Nc3ccc4c(c3)OCCO4)c2n1 | / | i | / | / | / | i
CC(=O)c1cnc2nc(SCc3cccc(C)c3)nn2c1C | -30 | i | 1% | 0% | -2% | i
Cc1nc2ccc(NC(=O)c3ccc(Cl)c(NC(=O)c4cccs4)c3)cc2s1 | 3 | i | -8% | 2% | -11% | 23µM*
O=C(CSc1ccccc1)N1CCN(C(=O)c2ccco2)CC1 | -7 | i | -9% | ? | 5% | i
Cc1ccc2oc(C(=O)NC3CCS(=O)(=O)C3)cc(=O)c2c1 (centres undefined) | -19 | i | 21µM* | 1% | -1% | ?
CC(OC(=O)c1ccccc1OCCOc1ccccc1)C(=O)Nc1ccc(Br)cc1 (centres undefined) | / | i | / | / | / | i
C(C#CCCCCCCCCC[n+]1ccccc1)#CCCCCCCCCC[n+]1ccccc1 | -3 | 3.7µM*! | ? | ? | -8% | i
O=C(Nc1ccn(CCCNC2CCN(Cc3ccccc3)CC2)c(=O)n1)OCc1ccccc1 | / | i | / | / | / | i
CCOC(=O)c1nc(NCCc2ccccc2)sc1C | 12 | i | 6% | 2.1µM* | -5% | i
CN(CC(=O)Nc1ccc(Cl)c(C(F)(F)F)c1)C(=O)c1cc(=O)[nH]c2ccccc12 | -1 | i | -3% | 3% | / | i
O=CC(=O)c1ccc(F)cc1 | / | i | / | / | / | i
Cc1ccc2nc(-c3cccnc3)cc(C(=O)Nc3ccccc3[N+](=O)[O-])c2c1 | 4 | / | ? | 15µM* | -1% | /
COc1ccc(-n2nc3cc(C)c(NC(=O)COc4cccc(C)c4)cc3n2)cc1 | / | i | / | / | / | i
C/C(=N\NC(=O)CCCNc1ccc(C)cc1)c1ccccn1 | 5 | i | ? | ? | 2% | 6.5µM*
COc1ccc(Nc2oc(/C=C/c3ccc(OC)c(OC)c3)nc2C#N)cc1 | / | i | / | / | / | i
CCNC(=O)c1cc2c(=O)n3cccc(C)c3nc2n(Cc2ccc(C)cc2)c1=N | -4 | ? | 2.1µM* | ? | 180% | ?
SMILES | Giardia killer | KB-3-1 tox | SW480 rerep | MCF10A rerep | S-ASM inh | KB-V1 MDR tox
CC(C)C1C(C#N)=C(N)Oc2n[nH]c(-c3cccs3)c21 (centres undefined) | -10 | i | -6% | 1% | 0% | i
CCCN(C)CCCOc1cc2nc(N3CCCN(C)CC3)nc(NC3CCN(C)CC3)c2cc1OC | / | ? | / | / | / | i
Nc1nc(=S)[nH]c(N)c1N | / | i | / | / | / | i
Cc1ccccc1C(=O)N1CCN(c2ccc(NC(=S)NC(=O)c3cccs3)cc2)CC1 | 37 | ? | ? | 28% | -8% | i
C=CCNC(=O)C(=O)Nc1ccc2c(c1)N(S(=O)(=O)c1cccs1)CCC2 | -7 | ? | ? | ? | 0% | 23µM*
Cc1cccc2c(=O)n3c(cc12)-c1[nH]c2ccccc2c1CC3 | -7 | i | ? | 21µM* | i | i
CN(C)S(=O)(=O)c1ccc(NC(=S)NC(=O)C2CCC2)cc1 | -1 | i | -8% | 14% | -3% | i
Cc1nc2c(c(=O)n1CCC1=CCCCC1)c1nc3ccccc3nc1n2/N=C/c1ccccc1 | 12 | i | 0% | 23µM* | 30% | 9.2µM*
CNc1oc(-c2ccc(Cl)cc2)nc1P(=O)(c1ccccc1)c1ccccc1 | -14 | ? | 15% | 16µM* | -11% | ?
Cn1c(=O)c2c(nc(NCCO)n2CCCc2ccccc2)n(C)c1=O | 7 | i | 12% | 1% | -3% | i
COc1cc(CNC2CCCC2)cc(Cl)c1OCc1ccccc1F | 6 | i | -6% | 2% | -2% | 23µM*
Nc1nc(NCc2ccccc2Cl)c2[nH]cnc2n1 | -12 | i | / | / | / | i
CN(C)S(=O)(=O)c1cccc(COC(=O)CNC(=O)c2ccc(Br)o2)c1 | 6 | ? | 3% | ? | 0% | ?
COc1ccc(N(CC(=O)Nc2ccc3c(c2)OCCO3)S(=O)(=O)c2c(C)noc2C)cc1 | -12 | ? | 18% | ? | -2% | 2.9µM*
Cc1ccc(C(C)C)cc1OCCCCN1CCCC1 | 7 | i | 12% | ? | 2% | 21µM*
CCOC(=O)c1sc2nc3c(cc2c1N)COC(C)(CC)C3 (centres undefined) | -1 | i | ? | 18µM* | 285% | i
COc1ccccc1N1CCN(c2ccc(=O)n(CC(=O)O)n2)CC1 | / | i | / | / | / | i
O=C(O)C1CCCC[C@H]1C(=O)Nc1ncc([N+](=O)[O-])s1 (some centres undefined) | -9 | i | 2% | 0% | -4% | i
O=[N+]([O-])c1cc(Cl)ccc1Oc1ccc(-c2nnco2)cc1 | -5 | i | -4% | 0% | 2% | i
O=[N+]([O-])c1ccc(S(=O)(=O)CC2CSc3nc4ccccc4n32)cc1 (centres undefined) | 7 | 1.8µM* | ? | 12% | -2% | 2.6µM*
CC(C)N(Cc1ccccc1)S(=O)(=O)c1ccc(N2CCCCS2(=O)=O)cc1 | / | i | / | / | / | i
COc1ccc(O)c(/C=C2/SC(=S)N(Cc3ccccc3)C2=O)c1 | -26 | ? | 15% | 13µM* | -29% | ?
CCOC(=O)c1ccc(NC(=O)CSc2nc(-c3cccs3)cc(C(F)(F)F)c2C#N)cc1 | 5 | ? | / | / | / | i
